Assay results published in PubChem BioAssay (EPA / NIEHS).
Calls of active or inactive are those of the source. The calls were made as follows: active = hit-call score of the fitted dose curve at least 0.9, where 1 is the maximum; inactive = score below 0.9.

Assay: ATG_M_32_CIS: Attagene CIS-FACTORIAL HepG2 Assay for M32 Transcription Factor (Internal Marker) (AID 2282949);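 also: background control marker of the multiplexed CIS panel rather than a real target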
Details: HepG2 Attagene cis-factorial M32 reporter, mRNA; actives raise or lower the signal
Procedure: ATG_CIS is a cell-based, multiplexed-readout assay that uses HepG2, a human liver cell line, with measurements taken at 24 hours after chemical dosing in a 24-well plate.ATG_M_32_CIS is one of 52 assay component(s) measured or calculated from the ATG_CIS assay. It is designed to make measurements of mRNA induction, a form of inducible reporter, as detected with fluorescence intensity signals by Reverse transcription polymerase chain reaction (RT-PCR) and Capillary electrophoresis technology.Data from the assay component ATG_M_32_CIS was analyzed into 1 assay endpoint. This assay endpoint, ATG_M_32_CIS, was analyzed with bidirectional fitting relative to DMSO as the negative control and baseline of activity. Using a type of inducible reporter, measures of mRNA for gain or loss-of-signal activity can be used to understand the background control at the transcription factor-level as they relate to the gene . Furthermore, this assay endpoint can be referred to as a secondary readout, because this assay has produced multiple assay endpoints where this one serves a background control function. To generalize the intended target to other relatable targets, this assay endpoint is annotated to the background measurement intended target family, where the subfamily is internal marker.
Human liver HepG2 cells are transiently transfected with multiple reporter transcription units (MRTUs) in 6-well plates using FuGene 6 reagent (Roche; 3 ml FuGene/1 mg DNA). The MRTU constructs are regulated by a cis-regulating element (promoter). […] A major difference between the CIS and TRANS system is that in CIS activities of endogenous TFs are measured, whereas the TRANS assay evaluates changes in activities of exogenous, chimeric NR-Gal4 proteins. […] At the end of 24 hour incubation, total RNA was isolated using TriZol reagent (Invitrogen). The isolated RNA is then reverse-transcribed using oligo(dT) primer and Mo-MLV reverse transcriptase (Invitrogen) with DNAse I (Ambion) treatment for 30 min. The one-tenth of the produced cDNA was amplified by PCR using Taq DNA polymerase (Invitrogen) and two reporter sequence-specific primers. The PCR products were fluorescently labeled by primer extension with 6-arboxyfluorescein (6-FAM) 5'-labeled reporter sequence-specific primer (2 min at 95 C, 20 s at 68 C and 10 min at 72 C) and these products were digested with 5U of HpaI (New England Biolabs) for 2h at 37 C. The fragments were purified using Qiaquick PCR columns (Qiagen), analyzed on an ABI 3130xL genetic analyzer (Applied Biosystems) with peak positions identified by using a set of X-rhodamine (ROX)-labeled MapMarker1000 molecular weight standards (BioVentures). The raw capillary electrophoresis data was processed using Attagraph software (Attagene).

outcome, inactive:
CCCCCC=CCC(=O)OC, CCCCCCCCCCCCN, CC(C)=CCCC(C)CC=O (stereo not given), C=C(C)[C@@H]1CCC2=CC(=O)C[C@@H](C)[C@]2(C)C1, CC1(C)CCC(C)(C)c2cc(C(=O)Nc3ccc(C(=O)O)cc3)ccc21, CC(=O)C(C)=O, Cc1ccccc1C=O, CCCCCCCCCCC(CO)CCCCCCCC (stereo not given), COC(C(=O)O)c1ccccc1 (stereo not given), CC1CCC(C(C)(C)O)CC1 (stereo not given), CCC(=O)OCCC(C)CCC=C(C)C (stereo not given), CC(C)C[C@H]1C(=O)N2CCC[C@H]2[C@]2(O)O[C@](NC(=O)[C@@H]3C=C4c5cccc6[nH]c(Br)c(c56)C[C@H]4N(C)C3)(C(C)C)C(=O)N12, Clc1nc(C(Cl)(Cl)Cl)c(Cl)c(Cl)c1Cl, CCc1ccc(C=O)cc1, C=C(C)C1CCC(C)CC1O (stereo not given), CCCCCCCCC=O, O=C1NC(=O)c2ccccc21, C=CCOC(=O)CCC1CCCCC1, CC1(C)[C@H](C(=O)OCc2cccc(Oc3ccccc3)c2)[C@@H]1C=C(Cl)Cl, O=C(O)COCCN1CCN(C(c2ccccc2)c2ccc(Cl)cc2)CC1 (stereo not given), CCCCOCCOCCSC#N, CCCCCCCCCCCCCC(=O)O, CCc1c(C)cc(N)c(CC)c1N, COc1cc(C(C)(C)C)c(O)c(C(C)(C)C)c1, C=CC(=O)NCOCC(C)C, O=C(O)c1ccc(C(=O)O)cc1, NC(=O)c1ccccc1Cl, Cc1ccc(Nc2ccc(O)c3c2C(=O)c2ccccc2C3=O)cc1, CC1(C)[C@H]2CC[C@]1(C)[C@H](O)C2, CCCCCCOC(=O)CC, CC(=O)OCCOC(C)=O, O=c1oc(=O)c2cc3c(=O)oc(=O)c3cc12, Fc1c(F)c(F)c(Br)c(F)c1F, CC(CCO)CCCC(C)(C)O (stereo not given), CCCCC/C=C/C=C/C=O, O=C(Nc1ccccc1)c1cc([N+](=O)[O-])ccc1Cl, CC(O)C(C)O (stereo not given), N#Cc1ccc(CC(=NNC(=O)Nc2ccc(OC(F)(F)F)cc2)c2cccc(C(F)(F)F)c2)cc1, CCn1c2ccccc2c2cc(N)ccc21, CC1(C)OC[C@@H]2O[C@@]3(C(=O)O)OC(C)(C)O[C@H]3[C@@H]2O1
